Most compounds without a hit are left out; they make up all but 11% or so of the library.
PNC inhibitor = High Content Assay for Compounds that inhibit the Assembly of the Perinucleolar Compartment; PC3M PTB-GFP, PNC prevalence imaging, 16 h; stronger effect = lower value; activity change (PNC), negative = inhibition, % at 10 µM; hit rate 3.1% among 140,000;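 active means readout at or below -70, meaning at least 70% loss of cells showing the perinucleolar compartment, a nuclear body marking cancer cells; inconclusive means readout between -30 and a set limit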
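PC3M cells stably expressing PTB-GFP, 750–1000 cells/well, treated 16 h at 37 °C with compound (23 nl of library stock), in duplicate. After paraformaldehyde fixation and Hoechst stain, imaged at 20x; PNC prevalence scored by image analysis.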
JMJD2E inh = qHTS Assay for Inhibitors of Human Jumonji Domain Containing 2E (JMJD2E); hit rate 1.6% among 230,000; Potency, µM (titrated, usually from 57.1 µM), hits mostly inhibitors; Lysine-specific demethylase 4E (Homo sapiens), B2RXH2; AID 2147, 2009; JMJD2E catalytic domain, FDH-coupled NADH fluorescence (FDH is formaldehyde dehydrogenase); further: nearly all actives have a fitted effect of over 50% in size
Target sequence (B2RXH2 1-337 limits assumed): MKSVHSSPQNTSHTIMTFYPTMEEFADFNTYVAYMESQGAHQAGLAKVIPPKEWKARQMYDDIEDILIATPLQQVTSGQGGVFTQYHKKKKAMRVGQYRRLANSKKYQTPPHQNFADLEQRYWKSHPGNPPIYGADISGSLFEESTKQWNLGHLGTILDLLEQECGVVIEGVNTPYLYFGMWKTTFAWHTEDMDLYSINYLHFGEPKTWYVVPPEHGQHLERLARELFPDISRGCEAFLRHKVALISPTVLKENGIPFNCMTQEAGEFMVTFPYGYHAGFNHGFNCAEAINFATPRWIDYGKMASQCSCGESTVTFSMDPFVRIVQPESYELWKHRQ
ALDH1A1 inh = qHTS Assay for Inhibitors of Aldehyde Dehydrogenase 1 (ALDH1A1); Aldehyde dehydrogenase 1A1 (Homo sapiens), P00352; Purified ALDH1A1, NADH fluorescence, propionaldehyde substrate; Potency, µM (series often up to 75.3 µM), actives largely listed as inhibitors; hit rate 7.3% among 220,000; AID 1030, 2008
HPGD inh = qHTS Assay for Inhibitors of HPGD (15-Hydroxyprostaglandin Dehydrogenase) | Potency, µM, actives largely listed as inhibitors | hit rate 4.3% among 150,000 | purified HPGD, NADH fluorescence kinetic, PGE2 substrate | 15-hydroxyprostaglandin dehydrogenase [NAD(+)] (Homo sapiens), P15428
Target sequence (P15428 whole entry, looked up): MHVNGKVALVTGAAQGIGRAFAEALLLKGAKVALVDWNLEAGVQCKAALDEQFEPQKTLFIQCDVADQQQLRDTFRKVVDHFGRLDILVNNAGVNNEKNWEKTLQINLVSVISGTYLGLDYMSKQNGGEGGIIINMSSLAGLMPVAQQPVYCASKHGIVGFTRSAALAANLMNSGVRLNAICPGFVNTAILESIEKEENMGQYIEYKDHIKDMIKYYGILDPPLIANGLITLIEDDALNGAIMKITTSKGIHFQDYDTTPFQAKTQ
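20 nM HPGD preincubated 15 min at room temperature with compound in 50 mM Tris-HCl pH 8, 0.01% Tween 20. Started with 1 mM NAD+ and 30 uM prostaglandin E2; NADH fluorescence (360/450 nm) read 5 times over 30-s intervals, last minus first.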
Of the large screens only hits and unclear results are named; the others gave an inactive call. Unless noted, the call rests on the fitted dose curve; in most records, active means well fitted inhibition curve with a large enough effect (not every such curve was filed as active); inconclusive means small, poorly fitted or top-dose-only effect, or another doubt; inactive means no such curve, though single readings can be large or run the other way.

COc1ccc(NC(=S)NC2CCN(Cc3ccccc3)CC2)cc1OC	none (no result: PNC inhibitor, HPGD inh)
COC(=O)c1ccc(N2C(=O)CC(N3CCOCC3)C2=O)cc1 (stereo not given)	PNC inhibitor inconclusive, ALDH1A1 inh 28µM
COc1cccc(OC)c1-c1nn2c(-c3ccco3)nnc2s1	PNC inhibitor inconclusive, ALDH1A1 inh inconclusive, HPGD inh 15.8µM
Cc1nc2c(-c3ccc(Cl)cc3)c(C)[nH]n2c(=O)c1Cc1ccccc1	JMJD2E inh 32µM, ALDH1A1 inh inconclusive (no result: PNC inhibitor, HPGD inh)
Cc1ccc(-c2n[nH]c(=S)n2/N=C/C=C/c2ccccc2[N+](=O)[O-])cc1	HPGD inh 2.8µM
Cc1ccc2[nH]c3c(c2c1)CN(C(=O)CN1CCN(c2ccccc2F)CC1)CC3	ALDH1A1 inh 8.9µM
Cc1cc(O)ccc1Nc1nc(-c2sc(N)nc2C)cs1	JMJD2E inh inconclusive, ALDH1A1 inh 8.9µM, HPGD inh 16µM
CC(=O)c1cc2c(cc1NC(=O)CCC1CCCC1)OCO2	HPGD inh inconclusive
Cc1cc(=O)[nH]c(SCC(=O)C23CC4CC(CC(C4)C2)C3)c1C#N	ALDH1A1 inh 3.2µM
Cc1ccc(C)c(C2=NNC(=NCc3ccccc3)SC2)c1	ALDH1A1 inh 17.8µM (no result: PNC inhibitor, HPGD inh)
O=C(CSc1nnc(SCC(=O)c2ccco2)s1)c1ccco1	ALDH1A1 inh inconclusive, HPGD inh 32µM
O=C1N=C(N2CCOCC2)S/C1=C1\C(=O)N(Cc2ccccc2)c2ccc(Br)cc21	ALDH1A1 inh inconclusive
CN(C)CN1CSC(=S)N(CN(C)C)C1	ALDH1A1 inh 3.98µM, HPGD inh 3.16µM (no result: PNC inhibitor, JMJD2E inh)
Oc1ccc(/C=N/N2CCN(C3c4ccccc4-c4ccccc43)CC2)cc1O	JMJD2E inh 16µM (no result: PNC inhibitor, ALDH1A1 inh, HPGD inh)
Cc1ccc(N=C2NC(=O)C(CC(=O)NCc3ccccc3)S2)cc1C (stereo not given)	ALDH1A1 inh 25µM
Clc1ccc(-c2nnc3sc(Cc4cccs4)nn23)cc1	ALDH1A1 inh 22µM
O=C(O)CCc1c2ccc(=O)c(O)c-2oc2c(O)c(O)ccc12	ALDH1A1 inh inconclusive, HPGD inh 2.82µM (no result: PNC inhibitor, JMJD2E inh)
Cc1ccc(C2CC2C(=O)NNC(=S)Nc2cccc(C)c2)cc1 (stereo not given)	PNC inhibitor inconclusive, ALDH1A1 inh 18µM
CC1=CC(C)(C)N2C(=O)C(=Nc3ccc(O)cc3)c3cccc1c32	JMJD2E inh 13µM (no result: PNC inhibitor, ALDH1A1 inh, HPGD inh)
O=C(COCCOCC(=O)N(c1ccccn1)C1CCCCC1)N(c1ccccn1)C1CCCCC1	PNC inhibitor -100
C#CCO[C@@H]1C[C@H](n2cnc3c(NC(=O)c4ccccc4)ncnc32)O[C@@H]1CO	none (no result: PNC inhibitor, ALDH1A1 inh, HPGD inh)
Cc1ccc(C(NC(=O)C(C)C)c2cc([N+](=O)[O-])c3cccnc3c2O)cc1 (stereo not given)	PNC inhibitor inconclusive, JMJD2E inh 20µM
CC(=O)N(Cc1c(C)nn(-c2ccccc2)c1Cl)c1ccc(Cl)cc1	PNC inhibitor inconclusive
CCCn1c(CNc2ccccc2O)nc2ccccc21	JMJD2E inh 14.1µM, ALDH1A1 inh 12.6µM
Cc1nc(NC(=O)C(C)Oc2cccc(Cl)c2)sc1C(=O)N(C)C (stereo not given)	none
CCC(C)NS(=O)(=O)c1ccc(S(=O)(=O)N2CCCC3(CCCCC3)C2)cc1 (stereo not given)	ALDH1A1 inh inconclusive
N#Cc1ccc(N=c2ssnc2Cl)cc1	PNC inhibitor inconclusive, JMJD2E inh inconclusive, ALDH1A1 inh 1.58µM, HPGD inh 2µM
COC(=O)[C@@]1(Cc2ccc(OC)cc2)[C@H]2c3cc(C(=O)N(C)C)n(Cc4ccc(OC)c(OC)c4)c3C[C@H]2CN1C(=O)c1ccccc1	JMJD2E inh inconclusive (no result: PNC inhibitor)
O=C(NC(=S)NNC(=O)c1ccccc1O)c1ccco1	PNC inhibitor inconclusive, JMJD2E inh 7.1µM, ALDH1A1 inh inconclusive, HPGD inh inconclusive
COC(=O)c1ccc(C(NC(=O)OCc2ccccc2)/C(=C/[C@@H](C)C(=O)NCc2cc(F)cc(F)c2)c2cccnc2)cc1 (stereo not given in full)	none (no result: PNC inhibitor)
COc1ccc2[nH]c(=O)c(CN(Cc3cccs3)C(=S)Nc3cccc(C)c3)cc2c1	PNC inhibitor -100.0, ALDH1A1 inh inconclusive, HPGD inh inconclusive
CCn1cc(S(=O)(=O)Nc2cc(F)ccc2C)cn1	none (no result: PNC inhibitor, HPGD inh)
CCN(CC)S(=O)(=O)c1ccc(NC(=O)CSc2cccc[n+]2[O-])cc1	JMJD2E inh inconclusive, ALDH1A1 inh 22µM
O=C1/C(=C/c2cccs2)N=C(c2cccs2)N1Nc1ccccc1	ALDH1A1 inh inconclusive
CCS(=O)(=O)N1CCN(c2ccccn2)CC1	JMJD2E inh inconclusive, ALDH1A1 inh inconclusive
CCNC(=O)CSc1nnc(-c2ccccc2Br)n1-c1cccc(C(F)(F)F)c1	none
O=C(Nc1ccc2c(c1)OCCO2)C1CCN(C(=O)c2ccc(Cl)cc2)CC1	none
Cc1cc(C(F)F)n2nc(C(=O)Nc3sc4c(c3C(N)=O)CCC4)nc2n1	ALDH1A1 inh 15.8µM
CCOc1ccc(S(=O)(=O)N2CCN(c3ccccc3)CC2)c2cccnc12	PNC inhibitor inconclusive, ALDH1A1 inh 28µM
c1ccc(Cn2nnnc2CN2CCN(Cc3ccc4c(c3)OCO4)CC2)cc1	ALDH1A1 inh 20µM (no result: HPGD inh)
COC(=O)[C@H](Cc1ccccc1)NC(=O)[C@]1(C)C[C@H]1[C@H](NC(=O)OCc1ccccc1)c1ccccc1	ALDH1A1 inh inconclusive (no result: PNC inhibitor)
O=C1c2ccccc2NC(c2ccc(-c3cccc([N+](=O)[O-])c3)o2)N1O (stereo not given)	PNC inhibitor inconclusive, JMJD2E inh inconclusive, ALDH1A1 inh 14µM, HPGD inh 18µM
O=C(Nc1ccc2c(c1)Cc1ccccc1-2)[C@@H]1[C@H](C(=O)O)[C@]2(Cl)C(Cl)=C(Cl)[C@@]1(Cl)C2(Cl)Cl	none (no result: PNC inhibitor, JMJD2E inh)
CC(C)c1ccc(O)c(N)c1	ALDH1A1 inh 28µM
O=c1[nH]cnc2c1sc1nc(-c3ccccc3)c3c(c12)CCCC3	JMJD2E inh inconclusive
C/C(=N\Nc1nnc(-c2ccccc2)c(-c2ccccc2)n1)c1cccc([N+](=O)[O-])c1	ALDH1A1 inh inconclusive, HPGD inh 6.31µM
COc1ccc(C(CNC(=O)c2ccc(S(=O)(=O)N3CCOCC3)cc2)N2CCCCC2)cc1 (stereo not given)	ALDH1A1 inh inconclusive
Cc1cc(/C=N/n2c(COc3ccccc3C)nc3ccccc3c2=O)c(O)c([N+](=O)[O-])c1	PNC inhibitor inconclusive, HPGD inh 1µM
Cc1ccc(-n2c(N)c(C(=O)NCc3cccnc3)sc2=S)cc1	ALDH1A1 inh inconclusive, HPGD inh 25µM
O=C1c2ccccc2-c2ccc(N=[N+]([O-])c3ccc4c(c3)C(=O)c3ccccc3-4)cc21	none (no result: PNC inhibitor, JMJD2E inh)
CCN(CC)c1ccc(NS(=O)(=O)c2ccc3c(c2)oc(=O)n3C)c(C)c1	JMJD2E inh inconclusive, ALDH1A1 inh inconclusive, HPGD inh 12.6µM
O=C(c1cccs1)N1CCN(c2ncc(Br)cn2)CC1	none (no result: PNC inhibitor, ALDH1A1 inh, HPGD inh)

Screening data from PubChem BioAssay.
